IL-1B inflam inh: qHTS for Inhibitors of Inflammasome Signaling: IL-1-beta AlphaLISA Primary Screen | 4.7% of 360,000 active | THP-1 LPS/ATP IL-1B secretion, AlphaLISA, 16 h; hits give low values | activity change, % at 57.5 µM | AID 743279, 2014; in the data active means activity change below about -50%; inconclusive means mostly about -30% to -49%
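THP-1 cells pretreated 1 hr with compounds (up to 57.5 uM final), then stimulated with LPS (250 ng/mL final) plus ATP (1.25 mM final); secreted IL-1B measured by AlphaLISA after 16 hr, decreased signal indicating inhibition.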
TDP1 cell CPT: qHTS for Inhibitors of human tyrosyl-DNA phosphodiesterase 1 (TDP1): qHTS in cells in presence of CPT. AID 686979, 2013. Potency, µM (series often up to 46.2 µM), most hits filed as inhibitors. chicken DT40 Tdp1-/-;hTDP1 cells + 20 nM CPT, ATP luminescence, 48 h. 12% of 420,000 active; further: nearly all actives have a fitted effect of over 55% in size
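Cell growth measured by CellTiter-Glo luminescence after a minimum 48 h, 37 C compound exposure with 20 nM CPT in Tdp1-knockout DT40 cells stably expressing hTDP1, seeded 400/well; qHTS titration format.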
DT40 TDP1 no CPT: qHTS for Inhibitors of human tyrosyl-DNA phosphodiesterase 1 (TDP1): qHTS in cells in absence of CPT; DT40 Tdp1-/- hTDP1 cells, no CPT, ATP luminescence, 48 h; Potency, µM (highest dose often 46.2 µM), actives largely listed as inhibitors; 15% of 420,000 active; AID 686978, 2013; further: nearly all actives have a fitted effect of over 55% in size
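No-CPT arm: Tdp1-/-;hTDP1 DT40 cells (400/well) plus compounds, incubated ≥48 hr at 37 °C. Readout CellTiter-Glo luminescence.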
HT1080 IDH1KD tx: qHTS for induction of synthetic lethality in tumor cells producing 2HG: qHTS for the HT-1080-IDH1KD cell line; HT-1080 IDH1 knockdown viability, ATP luminescence, 48 h; Potency, µM (series often up to 46.1 µM), usual class: cytotoxic; 2% of 360,000 active
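% activity derives from luminescence (CellTiter-Glo), normalised to DMSO and no-cell wells. HT-1080-IDH1KD cells, 750/well, had 48 h compound exposure at 37 °C.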
uPA generation: qHTS for Inhibitors of Cell Surface uPA Generation; cell surface uPA generation assay, qHTS; Potency, µM (series often up to 38.3 µM), usual class: inhibitors; AID 540303, 2011; 0.31% of 330,000 active; active means well fitted inhibition curve with a large enough effect; inconclusive means small, poorly fitted or top-dose-only effect; inactive means no such curve, though single readings can be large or run the other way; tested in mouse RAW 264.7 cells; further: nearly all actives have a fitted effect of over 55% in size
HT1080NT lethal: qHTS for induction of synthetic lethality in tumor cells producing 2HG: qHTS for the HT-1080-NT fibrosarcoma cell line; HT-1080-NT fibrosarcoma viability, CellTiter-Glo ATP luminescence, 48 h; 1.6% of 360,000 active; AID 686970, 2013; Potency, µM (top dose mostly 46.1 µM), hits mostly cytotoxic;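 further: NT is the 2HG producing partner of a matched IDH1 knockdown line; nearly all actives have a fitted effect of over 55% in size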
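Luminescent CellTiter-Glo readout after 48 hours of compound exposure at 37 degrees C defined viability of HT-1080-NT cells. Activity was normalized to DMSO wells and cell-free media wells; concentration-response curves were fitted and assigned curve classes.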
Hits are given with their value; – = inactive; ? = inconclusive; · = no result given; ! = not active in a repeat; [ ] = another dose, or the depositor's remark. Most compounds without a hit are left out; they make up all but 19% or so of the library. Unless noted, the call rests on the fitted dose curve; in most records, active means well fitted curve in the direction sought with a large enough effect; inconclusive means small, poorly fitted or top-dose-only effect, or another doubt; inactive means no such curve, though single readings can be large; an effect the other way counts as inactive or inconclusive.

SMILES	IL-1B inflam inh	TDP1 cell CPT	DT40 TDP1 no CPT	HT1080 IDH1KD tx	uPA generation	HT1080NT lethal
NC(=O)c1cccc(-c2ccnc3c2CC(C(=O)NCc2ccc(F)c(F)c2)O3)c1 (stereo not drawn)	–	4.61µM	8.2µM	·	·	·
Cc1cc(C)c2c(=O)cc(C(=O)Nc3sc4c(c3C(=O)NCc3ccccc3)CCCC4)oc2c1	·	–	–	·	·	·
Nc1ncnc2c1ncn2[C@@H]1O[C@H](C(=O)NCC2CCN(Cc3ccccc3)CC2)[C@@H](O)[C@H]1O	–	–	–	–	·	–
O=C(/C=C/c1cn(CC(O)CN2CCCCC2)c2ccccc12)c1ccccc1 (stereo not drawn)	-87	?	?	16µM	–	?
CN1CCN(C(=S)C(=O)Nc2ccc(Br)cc2)CC1	–	13µM	?	–	–	–
CCCC(=O)OCC(=O)Nc1ccc2c(c1)OCO2	–	–	–	–	–	–
CCCCn1[nH]c(-c2ccccc2)cc1=O	–	?	18µM	–	–	–
CCN(CC)c1ccc(NC(=O)Cn2ncc3c(C)n(Cc4ccccc4F)c(C)c3c2=O)c(C)c1	–	?	20.6µM	–	–	–
O=c1c(O)c(-c2cccs2)oc2ccccc12	–	?	?	–	–	?
CCC1CN(C(=O)NCc2ccc(C)cc2)c2cc(C)ccc2O1 (stereo not drawn)	–	23.1µM	14.6µM!	–	–	–
CSc1ccc(NC(=O)C2(C)CCN2C(=O)C2(c3ccccc3)CC2)cc1 (stereo not drawn)	–	18µM	?	–	·	?
CC(C)(C)n1nnnc1C(c1ccccc1F)N1CCN(C2CCCC2)CC1 (stereo not drawn)	–	–	–	–	–	–
O=S(=O)(c1cccc(Cn2nnc(-c3ccccc3)n2)c1)N1CCOCC1	–	23.1µM	20.6µM	–	–	–
O=C(OCc1ccccc1)N1CCC2CC1c1cc(-c3ccc(F)cc3)ccc12 (stereo not drawn)	–	?	?	–	–	–
Cc1cc(C)nc(NS(=O)(=O)c2ccc(NC(=O)COc3ccc(Cl)cc3C)cc2)n1	·	?	18.4µM	·	·	·
O=[N+]([O-])c1ccc(N2CCN(C(=S)NC3CCCCC3)CC2)cc1	-78.4	16.4µM	9.2µM	–	–	–
NC(=O)c1cccc(-c2ccnc3c2CC(C(=O)NCCC(F)(F)F)O3)c1 (stereo not drawn)	–	?	–	–	·	?
Cc1ccc2nc(-c3ccc(C#N)cc3)c(Cc3ccccn3)n2c1	–	?	?	?	·	–
COc1ccc(CNc2ncncc2-c2ccccc2Cl)c(OC)c1	·	–	–	·	·	·
CCn1c(-c2ccccc2F)nc2cc(C(=O)NCC3CCOCC3)cc(NC(C)=O)c21	·	–[9.04 µM]	–	·	·	·
CN(C)CCC(O)(c1ccccc1)c1ccccc1Cl (stereo not drawn)	–	–	–	–	–	–
COc1cccc(CN(C)C(=O)c2cnn(-c3nccc(-c4ccc5c(c4)OCO5)n3)c2C)c1	·	–[9.04 µM]	–	·	·	·
N#Cc1ccccc1NS(=O)(=O)c1cc2c3c(c1)CCC(=O)N3CCC2	–	–	–	–	–	–
CCN(CC)Cc1cc2[nH]c3c4ccc(Cl)cc4ncc3c2cc1OC	–	3.16µM	5.01µM	?	–	22.4µM!
COc1ccc(C2=NOC(C(=O)NCc3ccc(F)cc3)C2)cc1 (stereo not drawn)	–	2.3µM	2.3µM	?	–	?
SMILES	IL-1B inflam inh	TDP1 cell CPT	DT40 TDP1 no CPT	HT1080 IDH1KD tx	uPA generation	HT1080NT lethal
Cc1ccc2[nH]cc(C(=O)CCl)c2c1	-101	2.6µM	4.1µM	21µM	–	16µM
Cn1cc(S(=O)(=O)c2ccccc2)c(=O)c2cc(Cl)ccc21	–	16µM	?	–	–	–
COc1ccc(NC(=O)c2ccccc2OCc2ccc(F)cc2)c(OC)c1	–	?	?	–	–	–
COc1ccc(NC(=O)CN(c2ccccc2F)S(=O)(=O)c2ccc(C)cc2)cc1	–	–	?	–	–	–
N#CC1=C(N)SC(N)=C(C#N)C1c1ccc([N+](=O)[O-])cc1	–	14.6µM	?	?	–	–
COc1cc(/C=N/NC(=O)c2cccc3ccccc23)cc(OC)c1O	–	4.6µM	?	–	–	–
COc1ccc(-c2cc(C(=O)O)n(Cc3ccccc3)n2)cc1	·	–	–	·	·	·
Cc1nn(C)c(C)c1NC(=O)CSc1nc(Cc2ccccc2)nc2c1cnn2-c1ccccc1	–	?	?	–	–	–
O=[N+]([O-])c1ccc(CN2CC(N3CCN(CC4CC4)CC3)CS2(=O)=O)cc1 (stereo not drawn)	–	–	–	–	·	–
CCOC(=O)c1noc2nc(C)n(CC(=O)Nc3cc(Cl)ccc3OC)c(=O)c12	·	–	–	·	·	·
Cn1ncc2c(N3CCN(c4ccccc4F)CC3)ncnc21	–	?	23.1µM	–	·	–
Cc1ccc(CSCCC(=O)NCc2ccc(F)cc2Cl)cc1	·	–	–	·	·	·
O=C(COC(=O)c1ccc(F)cc1)Nc1cc(S(=O)(=O)N2CCOCC2)ccc1N1CCCC1	–	?	–	–	–	–
Cc1ccc(-n2nnnc2CNC(=O)c2ccccc2)cc1C	·	–	–	·	·	·
COCCn1c(=O)c(-c2cc(F)cc(F)c2)nc2cnc(Nc3cccc(OC)c3)nc21	·	–	–	·	·	·
Cc1ccccc1CN1C(=O)C(O)(CC(=O)c2ccncc2)c2ccccc21 (stereo not drawn)	–	4.6µM	3.3µM	–	–	–
O=C(Cc1coc2cc3c(cc12)CCC3)NC1CCCCCCC1	–	?	0.0206µM	–	–	–
COc1ccc(C(=O)N/N=C/c2sc3ccccc3c2O)cc1	–	2.6µM	3.7µM	?	–	?
CCN1C(=O)c2ccccc2Sc2ccc(NC(=O)Nc3cccc([N+](=O)[O-])c3C)cc21	·	20.6µM	?	·	·	·
COc1ccc(CC(=O)NCc2cccc(Cl)c2)cc1S(=O)(=O)N1CCOCC1	–	–	?	–	·	–
O=C(Nc1ccc(NC(=O)C2CCCCC2)nc1)c1cccc(F)c1	–	?	?	–	–	–
CCc1ccccc1NC(=O)Cn1nnc(-c2nc(-c3ccncc3)no2)c1N	·	–	–	·	·	·
COc1cc(CN2CCN(c3cccc(C)c3C)CC2)cc(Br)c1O	?	13µM	21µM	?	–	?
CCN(C(=O)Cn1c(=O)oc2cc(S(=O)(=O)N3CCCC3)ccc21)c1ccc(OC)cc1	–	?	–	–	–	–
Cc1c(C(=O)NCc2ccc(C(C)C)cc2)sc(=O)n1Cc1ccc(S(=O)(=O)N(C)C)cc1	–	13µM	9.2µM	?	·	–

Compound activity from PubChem BioAssay.
